# Compound activity (PubChem)
# TROY NFkB inh – inhibitors of TROY-dependent NF-kB signaling | inhibition, % at 10 µM | Q293 LMP1-TROYcd NF-kB luciferase reporter, 4 h | 360,000 compounds, 0.98% hits | AID 1347056;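 active = compounds whose plate-normalised and pattern-corrected inhibition of the luciferase reporter signal at the single screening dose is 50% or more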
# PPC-1+TRAIL kill – kills PPC-1 cancer cells in the presence of TRAIL | 220,000 compounds, 0.41% hits | cell killing (% activity), % at 4 µM or 5 µM | PPC-1 cells + TRAIL, ATPLite viability luminescence;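 active = cell killing above 50% in the first pass at 4 µM, then a duplicate retest at 5 µM averaging 50% or more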
# Platelet DG rel – platelet dense granule release activity; human platelet-rich plasma, SFLLRN dense granule ATP release, luminescence; inhibition, %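 (compounds screened at 7.5 µM in platelet-rich plasma)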; 300,000 compounds, 0.22% hits; AID 1663;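 active = mean replicate score, as percent of positive control, at or above 50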
# TWEAK-Fn14 inh – blocks TWEAK-Fn14 interaction in a reporter cell assay; TWEAK-stimulated Fn14 reporter cells, luciferase luminescence, 8 h; inhibition, % at 10 µM; 360,000 compounds, 2% hits; in the data active = inhibition above about 50%
# C8 TRAIL sens – sensitizes caspase-8 expressing cells to TRAIL; inhibition (viability loss, TRAIL sensitization), % at 10 µM; NB7+C8 cells + TRAIL, ATPlite viability luminescence; 360,000 compounds, 1% hits;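 active = compounds causing at least 50% loss of cell viability in the single-dose screen, relative to plate controls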
# HSP90 inh – HSP90 refolding inhibition in rabbit reticulocyte lysate; 290,000 compounds, 0.91% hits; AID 1789; inhibition, % at 5.6 µM; luciferase refolding luminescence, 3 h;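 active = inhibition above the screen-wide mean plus 3 SD, computed separately per campaign, cut at about 16% in these data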;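 note: inhibitors lower the luminescence because luciferase stays unfolded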
# Hits are given with their value; 0 = inactive; - = no result shown. Rows were chosen to be rich in hits. Some 3.5% of all compounds tested hit in one or more screens of this group.
SMILES,TROY NFkB inh,PPC-1+TRAIL kill,Platelet DG rel,TWEAK-Fn14 inh,C8 TRAIL sens,HSP90 inh
COc1cccc(C(C)NC(=O)C2CCCO2)c1 (centres undefined),0,-,0,0,0,0
Cc1ccc(N2CC(C(=O)OCC(=O)Nc3ccccc3C)CC2=O)cc1 (centres undefined),0,-,-,0,0,-
Cc1ccc(C(=O)N/C(=C\c2ccc(-c3ccccc3[N+](=O)[O-])o2)C(=O)NCCN(C)C)cc1,0,-,0,0,54,0
COc1cccc(NC(=O)CN(C)C(=O)c2ccc(-c3ccc(Cl)cc3)o2)c1,0,-,0,0,0,-
CC(C)(C)OC(=O)NCCCC[C@H](NC(=O)c1[nH]cnc1C(=O)Nc1ccccc1)C(=O)OC(C)(C)C,0,0,0,0,58.8,-
CC(Nc1nc(-c2ccc3c(c2)NC(=O)CO3)cs1)c1ccccc1 (centres undefined),0,0,0,0,0,0
CN(CCc1ccccc1)C(c1cc2ccccc2o1)c1nnnn1C(C)(C)C (centres undefined),0,-,-,0,0,-
CCOc1ccc(C(=O)Nc2nc(C)c(C(=O)OC)s2)cc1,0,0,0,0,0,0
COc1ccccc1N1CCN(C(=O)Cn2nc(C(F)(F)F)c3c2CCC3)CC1,-,0,0,53,0,0
c1ccc(CCNc2ncnc3ccccc23)cc1,0,0,0,68,0,0
CC(C)CC1NC(=O)N(Cc2cc(=O)n3ccsc3n2)C1=O (centres undefined),0,0,0,0,0,0
CC1=NN(c2ccc(C)c(C)c2)C(=O)/C1=C\C=C\c1ccc([N+](=O)[O-])o1,0,0,0,86,79,0
CCCCCC(=O)Nc1nc(C)c(-c2csc(Nc3ccccc3OCC)n2)s1,0,0,0,0,0,0
Cc1ccc(NS(=O)(=O)c2cc([N+](=O)[O-])ccc2NNC(=S)Nc2cc(C)ccc2C)c(C)c1,53,0,0,68,0,0
CC1CCC(C(C)C)C(OC(=O)Cn2c(-c3ccc(Cl)cc3)[n+](C)c3ccccc32)C1 (centres undefined),0,0,0,59,51,0
COc1ccc(O)c(/C=N/NC(=S)Nc2cccnc2)c1,0,0,0,0,65,0
Cc1ccc(C(=O)N2CCN(c3ccc(NC(=O)c4ccc5c(c4)OCCO5)cc3)CC2)cc1,57,-,0,76,0,0
COc1ccc(CNC(=O)c2nc(S(=O)(=O)Cc3ccccc3)ncc2Cl)cc1,59,-,0,73,0,0
Cc1cc(N/N=C/c2ccc(O)c(C)c2O)nc(-c2ccccc2O)n1,0,64,0,66,0,0
Cc1cc(C2(c3ccc(O)c(C)c3)OC(=O)c3ccccc32)ccc1O,0,0,0,0,0,0
Cc1ccc(/C=N/Nc2nc3ccccc3s2)o1,0,0,0,60,0,0
O=C(Nc1ccc2c(c1)CCC2)c1ccc(F)cc1,0,0,0,0,52,0
Cc1ccc(C(=O)Nc2cccc([N+](=O)[O-])c2)cc1S(=O)(=O)Nc1ccc(C(=O)O)cc1,0,0,0,0,0,0
CC(C)c1ccc(-c2cc(C(=O)NN3CCN(C)CC3)c3ccccc3n2)cc1,0,66,54,0,77,0
CN(c1cccc(NC(=O)Nc2cccc(Cl)c2)c1)S(C)(=O)=O,0,0,0,82,0,0
SMILES,TROY NFkB inh,PPC-1+TRAIL kill,Platelet DG rel,TWEAK-Fn14 inh,C8 TRAIL sens,HSP90 inh
CCc1nc2c(cnn2-c2ccc(F)cc2)c(=O)n1-c1ccc(N2CCC(C)CC2)cc1,0,0,0,65,0,0
CCOC(=O)c1ccc(-c2ccc(/C=N/NC(=O)CN(c3ccccc3Br)S(C)(=O)=O)o2)cc1,0,0,0,67,0,16
NC(=O)c1cccc(Nc2nc(C(N)COCc3ccccc3)cs2)n1 (centres undefined),0,-,-,0,0,-
c1ccc(CNc2nc(Oc3ccncc3)c3sccc3n2)cc1,0,-,-,99,0,-
CC1(C)Cc2c(c(=S)nc(-c3ccccc3)n2CCOCCO)CO1,-,0,0,55,0,0
CCc1ccc(Nc2nnc(SCC(=O)c3c(N)n(C4CC4)c(=O)[nH]c3=O)s2)cc1,0,-,-,0,60.8,-
Cc1cccc(C)c1NC(=O)C(c1ccc(C#N)cc1)n1c(=O)c(-c2cc3ccccc3[nH]2)nc2ccccc21 (centres undefined),-,-,-,-,0,-
CCOc1c(Cl)cc(CNc2ccc(N3CCCC3)cc2)cc1OC,0,0,0,56,0,0
CN1CCN(C2CC(=O)N(c3ccc4c(c3)OCCO4)C2=O)CC1 (centres undefined),0,0,0,0,0,0
Cc1cccc(CSc2nnc(CCCCCNC(=O)OC(C)(C)C)o2)c1,72,0,0,0,0,0
CC(C)NC(=O)CN1C(=O)c2ccccc2S1(=O)=O,0,0,0,0,0,0
CCN1C(=O)S/C(=C/c2ccc(Oc3ccc([N+](=O)[O-])cn3)c(OC)c2)C1=O,0,0,0,0,0,0
CCOc1ccc(C(C)=O)cc1COc1cccnc1[N+](=O)[O-],60,-,0,0,0,0
Cc1ccc(Cn2ncc(Cl)c(Cl)c2=O)cc1,0,0,0,65,91,0
COc1cccc2c1C(=O)C=C(C)C2=O,0,0,0,0,0,0
Cc1ccccc1CSCC(=O)NC1CCCC1,0,0,0,0,0,0
Cc1cccc(NC2=C(NC(=O)c3ccccc3)C(=O)c3ccccc3C2=O)c1,0,0,0,0,0,0
Cc1cccn2c(=O)c3cc(S(=O)(=O)c4ccc(F)cc4)c(=N)n(Cc4ccco4)c3nc12,0,0,0,56,0,0
COc1ccc(C)cc1Nc1n[n+](-c2ccccc2)c(-c2c(OC)ccc3ccccc23)s1,0,-,-,58,0,-
CCOc1ccc(NC(=O)c2sc3nc(C)nc(N4CCOCC4)c3c2C)cc1,0,-,0,0,0,0
Cc1nn(CC(=O)NC(=O)NC2CCCC(C)C2C)c(=O)c(C#N)c1C (centres undefined),0,-,0,0,0,-
O=C(O)c1ccccc1Nc1cc(Cl)c2nonc2c1[N+](=O)[O-],0,-,0,0,0,0
Cc1cc(=O)oc2ccc(OC(=O)c3cccc(S(=O)(=O)N4CCOCC4)c3)cc12,0,0,0,101,0,0
CC(c1ccccc1)N1C(=O)c2ccc(C(=O)NCc3cccnc3)cc2C1=O (centres undefined),0,-,0,0,0,0
O=C(Nc1ccc(Br)cc1)c1ccc(F)c(S(=O)(=O)N2CCN(c3ccccn3)CC2)c1,0,0,0,53,0,0
SMILES,TROY NFkB inh,PPC-1+TRAIL kill,Platelet DG rel,TWEAK-Fn14 inh,C8 TRAIL sens,HSP90 inh
CCC(C(=O)N1CCc2ccccc2C1)n1nc(C)n2c(cc3occc32)c1=O (centres undefined),-,0,0,81,0,0
O=[N+]([O-])c1ccc(C(O)C23CN4CN(CN(C4)C2)C3)cc1 (centres undefined),0,0,0,0,0,0
NC(=N\N=Cc1ccco1)/C(N)=N/N=Cc1ccco1,0,-,-,72,0,-
CSc1ncc(Cl)c(C(=O)Nc2nnc(SC/C=C/c3ccccc3)s2)n1,0,0,0,0,0,0
O=[N+]([O-])c1ccc(O)c(C2CCCCC2)c1,61,-,-,52,0,-
CCN(C(=O)Cn1cc(C(=O)C(=O)N2CCOCC2)c2ccccc21)c1ccccc1,0,-,0,0,0,0
Cc1cc(/C=N/n2cnnc2)c(C)n1-c1ccc(OCc2ccc(Cl)cc2)cc1,0,0,0,63,0,0
COC1=CC(=O)c2c(ccc3ncnc(N)c23)C1=O,54,-,-,100,92,-
O=C1C(SCCO)=C(SCCO)C(=O)c2ccccc21,0,-,-,76,0,-
CC(C)CN1CCN(Cc2ccc(Oc3ncccn3)cc2)CC1CCO (centres undefined),0,0,0,0,0,16
